HT1080 IDH1KD tx = toxicity to HT-1080 IDH1 knockdown cells (counter line); 2% of 360,000 active; Potency, µM (titrated, usually from 46.1 µM), most hits filed as cytotoxic; AID 686971; HT-1080 IDH1 knockdown viability, ATP luminescence, 48 h
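HT-1080-IDH1KD cells (IDH1 knocked down), 750/well in RPMI with 5% FBS, treated with compound 48 h at 37 degrees C. Viability by CellTiter-Glo luminescence, normalised to DMSO and no-cell wells; concentration-response curves classed.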
HT1080-NT tox = kills 2HG-producing HT-1080-NT fibrosarcoma cells; HT-1080-NT fibrosarcoma viability, CellTiter-Glo ATP luminescence, 48 h; Potency, µM (series often up to 46.1 µM), hits mostly cytotoxic; 1.6% of 360,000 active; AID 686970;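 further: NT is the 2HG producing partner of a matched IDH1 knockdown line; nearly all actives have a fitted effect of over 55% in size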
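HT-1080-NT; 750 cells/well; 5% FBS RPMI; 48 h compound, 37 degrees C; CellTiter-Glo luminescence; curve fitting and curve-class assignment.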
TGFb SMAD3 inh = TGF-b pathway inhibition | HepG2 CAGA-GFP TGF-b/SMAD3 reporter, GFP fluorescence, 18 h; TGF-beta stimulated, 500 pg/mL final | Potency, µM (doses to about 46.1 µM), most hits filed as inhibitors | 1.2% of 410,000 active | AID 588855; further: nearly all actives have a fitted effect of over 65% in size
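TGF-beta reporter screen: HEPG2 CAGA-GFP, 1% FBS, 500 pg/mL TGF-beta final, 18 h; per-cell GFP summed per well; curves fitted and categorized by class.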
ATXN2 expr inh = inhibitors of ATXN2 expression; HEK-293 ATXN2-luciferase reporter, luminescence, 24 h; Potency, µM (series often up to 57 µM), most hits filed as inhibitors; 0.72% of 360,000 active; AID 1745845; further: nearly all actives have a fitted effect of over 55% in size
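ATXN2-luciferase reporter cells (luciferase flanked by upstream and downstream ATXN2 gene portions) were treated 24 h at 37 °C with compounds at up to 57 uM. SteadyGlo luminescence gave expression; GF-AFC fluorescence gave viability.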
S2 tox = reduces viability in counter-screen for ATXN expression inhibitors. 0.49% of 400,000 active. S2 cells (HEK-293 line with an ATXN2-luciferase reporter) viability, CellTiter-Fluor protease fluorescence, 24 h. Potency, µM (doses to about 56.7 µM), usual class: cytotoxic; further: nearly all actives have a fitted effect of over 40% in size
HepG2 viability = counter-screen for TGF-b inhibitors: cytotoxicity in HepG2 cells | HepG2 CAGA-GFP viability, ATP luminescence, 18 h | AID 588856 | Potency, µM (top dose mostly 46.1 µM), usual class: cytotoxic | 0.76% of 410,000 active
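CellTiter-Glo luminescence gave cytotoxicity after 18 hours at 37 degrees C. The cells were HepG2 CAGA-GFP in 1% FBS DMEM, stimulated with 500 pg/mL TGF-beta after compound addition. %Activity was normalised to no-cell wells (complete cell-killing) and DMSO (no toxicity), and curves were fitted and classified.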
A number is an active result; . = inactive; ? = inconclusive; / = no result shown; [ ] = remark or other dose. Rows were chosen to be rich in hits. Some 3.9% of all compounds tested hit in one or more screens of this group. The call rests on the fitted dose curve; in most records, active means well fitted curve in the direction sought with a large enough effect; inconclusive means small, poorly fitted or top-dose-only effect, or another doubt; inactive means no such curve, though single readings can be large; an effect the other way counts as inactive or inconclusive.

SMILES	HT1080 IDH1KD tx	HT1080-NT tox	TGFb SMAD3 inh	ATXN2 expr inh	S2 tox	HepG2 viability
O=C1CC(c2ccccc2)CC(O)=C1C=NCc1ccccc1Cl (stereo not given)	?	5.6µM	.	.	.	.
CC(C)(C)c1cc[n+](C2=C([O-])c3ccccc3C(=O)/C2=N\S(=O)(=O)c2cccs2)cc1	13µM	15µM	2.8µM	11µM	?	4.5µM
CCOc1cc2[nH]c(=O)n(CCCCC(=O)N3CCN(c4ccc(OC)cc4)CC3)c(=O)c2cc1OCC	/	/	.	.	.	.
C[C@@]12C(=O)Nc3ccccc3C(=O)N1[C@H]1c3cc(Br)ccc3OC[C@@H]1[C@@H]2c1ccccc1	5.8µM	?	?	.	.	.
C/C(=N\OC(=O)Nc1ccc(Cl)cc1)c1ccc(F)c(F)c1	.	.	.	.	.	.
CNC(=S)N/N=C/c1ccc(-c2cccc(C(=O)O)c2)o1	?	?	.	.	.	11µM
CCn1nc(C)c(/C=N/NC(=O)CSc2ccccn2)c1C	.	.	.	.	.	4.47µM
Cc1c(C(=O)N2CC3CCC2C3)sc2ncnc(NCCc3ccccn3)c12 (stereo not given)	/	/	/	/	.	/
O=c1c2c(nc3c(-c4ccccc4)c[nH]n13)CCC2	?	11.2µM	.	.	.	.
CC(C)C(=O)N(Cc1ccc(F)cc1)Cc1nc2ccccc2c(=O)[nH]1	.	.	.	.	.	20µM
O=C(CSc1ccccn1)Nc1nc2ccccc2s1	.	.	.	.	.	.
Cc1cccc2c(N3CCCC3)nc(CNS(=O)(=O)c3ccccc3Cl)nc12	/	/	/	/	.	/
Cc1cc(C)c(NC(=O)c2cc(S(=O)(=O)NCCC3=CCCCC3)ccc2F)c(C)c1	/	/	.	.	.	.
CCCN1CCN(CCCNC(=O)c2ccc3c(c2)sc2nc(-c4ccc(C)cc4)cn23)CC1	/	/	?	/	/	.
CSc1ccccc1C(=O)N1CCc2ccc(NC(=O)c3ccccn3)cc2C1	?	?	.	/	?	10µM
CCn1cc(CN2CCOc3ccc(C(O)C4CCCCC4)cc3C2)c(C)n1 (stereo not given)	/	/	/	/	.	/
O=C(N/N=C/C1=C(N2CCOCC2)C(=C\c2ccccc2)/CC1)Nc1ccccc1	7.3µM	?	.	.	?	.
COc1ccc(NC(=O)CSc2c3c(nc4ccccc24)CCC3)c(OC)c1	?	?	.	.	?	.
O=c1cc(Nc2ccc3c(c2)OCO3)[nH]c(=O)n1-c1ccc(Br)cc1	35µM	?	.	.	.	.
COc1cc(CNC(C)(C)CO)cc(Br)c1OCc1ccc(Cl)cc1	?	?	?	.	.	.
CC1(Cc2ccccc2OC(F)(F)F)C(=O)Nc2c(Cl)ccc(Cl)c21 (stereo not given)	.	?	14µM	.	?	.
O=C(Nc1ccc(OC(F)(F)F)cc1)N1CCc2nc(NCc3cccc(Oc4ccccc4)c3)ncc2C1	23µM	?	?	.	.	.
c1ccc2c(Oc3nc(Nc4ccc(N5CCOCC5)cc4)c4ncn(C5CCCCC5)c4n3)cccc2c1	/	/	/	.	/	/
CCC(C)c1ccc(C(C)NC(=S)NCc2ccc(F)cc2)cc1 (stereo not given)	?	?	18µM	?	.	.
O=C(Oc1ccc(F)cc1)c1cccnc1	.	.	.	/	.	.
SMILES	HT1080 IDH1KD tx	HT1080-NT tox	TGFb SMAD3 inh	ATXN2 expr inh	S2 tox	HepG2 viability
COc1ccc2nc(NN=C(C)c3ccccn3)cc(C)c2c1	11.6µM	.	1.12µM	?	7.52µM	.
O=C1CC(c2ccccc2)CC(O)=C1C=NCc1ccccc1 (stereo not given)	.	.	.	.	.	.
CCOC(=O)C1CCN(C(=O)c2ccc3c(c2)N=C(CC)c2cc(C)ccc2S3)CC1	/	/	10µM	.	.	.
Cc1ccc2[nH]c(C(=O)N/N=C/c3ccccc3O)c(C)c2c1	2.6µM	?	?	/	.	.
CC(C)(Oc1ccc(Cl)cc1)C(=O)Nc1ccc(-c2nc3ncccc3o2)cc1	/	/	.	.	.	.
O=S(=O)(Nc1cc(F)ccc1F)c1ccc2[nH]c3c(c2c1)CCCCC3	/	/	?	?	?	11µM
CN1CCN(c2ccc(NC(=O)c3cccc(OCc4ccccc4)c3)cc2)CC1	18µM	21µM	?	.	.	.
CCCCCCn1ccc(=N)cc1	.	.	.	?	.	.

Assay outcomes deposited in PubChem by National Center for Advancing Translational Sciences (NCATS).
